Measured values published in PubChem BioAssay (Tox21).
Values joined by “and” are separate entries in the source; they are usually repeats but may differ in a detail not shown here. Identical values can stand only once. Results filed as inconclusive are left out. Some structures have more than one record in an assay (separate samples or runs), and their calls can disagree. Active and inactive are the calls of the source. Unless noted, calls come from the whole dose curve; as a rule, active = well fitted curve in the direction sought with a large enough effect in the repeat runs; inconclusive = weak or mixed curves; inactive = no such curve, though single readings can be large; an effect the other way counts as inactive or inconclusive.

What was measured:
[1] = qHTS assay to identify small molecule antagonists of the retinoid-related orphan receptor gamma (ROR-gamma) signaling pathway - cell viability counter screen (AID 1159520); note: nearly all actives have a fitted effect of over 50% in size; note: potency is the fitted concentration of half-maximal effect; for activity, negative = cytotoxicity: % is set by controls: 0 for no effect and ±100 for the full control effect
In short: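 Tet-on ROR gamma CHO cells were given compounds for 2 hr, then doxycycline hyclate at 1 uM final, and incubated 16 hr at 37 C. Viability was measured as ATP content by CellTiter-Glo luminescence.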

[2] = biological target: Nuclear receptor ROR-gamma (Homo sapiens) (UniProt P51449); experiment: qHTS assay to identify small molecule antagonists of the retinoid-related orphan receptor gamma (ROR-gamma) signaling pathway (AID 1159521; note: nearly all actives have a fitted effect of over 50% in size; note: potency is the fitted concentration of half-maximal effect)
In short: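 Cells were plated, rested 4 h at 37 C, exposed to compounds for 2 h, then given 1 uM final doxycycline hyclate to induce RORγ expression. After 16 h, ONE-Glo luminescence from the ROR response element reporter was measured.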

[3] = qHTS assay to identify small molecule agonists of the AP-1 signaling pathway - cell viability counter screen (AID 1159525; calls by dose curve; note: nearly all actives have a fitted effect of over 55% in size; note: potency is the fitted concentration of half-maximal effect)
In short: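 Same-well cytotoxicity counter screen of the Tox21 10K library in ME-180 cells. The readout is ATP-dependent luminescence after 5 h compound treatment. Data are normalised to DMSO and tetra n-octyl ammonium bromide controls.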

[4] = qHTS assay to identify small molecule agonists of the AP-1 signaling pathway (AID 1159526; calls by dose curve; note: % is set by controls: 0 for no effect and ±100 for the full control effect)
[5] = biological target: Retinoic acid receptor RXR-alpha (Homo sapiens) (UniProt P19793); experiment: qHTS assay to identify small molecule agonists of the RXR signaling pathway (AID 1159527; calls by dose curve; note: % is set by controls: 0 for no effect and ±100 for the full control effect; nearly all actives have a fitted effect of over 35% in size)
Chain of Retinoic acid receptor RXR-alpha (Homo sapiens) (P19793 whole entry, looked up): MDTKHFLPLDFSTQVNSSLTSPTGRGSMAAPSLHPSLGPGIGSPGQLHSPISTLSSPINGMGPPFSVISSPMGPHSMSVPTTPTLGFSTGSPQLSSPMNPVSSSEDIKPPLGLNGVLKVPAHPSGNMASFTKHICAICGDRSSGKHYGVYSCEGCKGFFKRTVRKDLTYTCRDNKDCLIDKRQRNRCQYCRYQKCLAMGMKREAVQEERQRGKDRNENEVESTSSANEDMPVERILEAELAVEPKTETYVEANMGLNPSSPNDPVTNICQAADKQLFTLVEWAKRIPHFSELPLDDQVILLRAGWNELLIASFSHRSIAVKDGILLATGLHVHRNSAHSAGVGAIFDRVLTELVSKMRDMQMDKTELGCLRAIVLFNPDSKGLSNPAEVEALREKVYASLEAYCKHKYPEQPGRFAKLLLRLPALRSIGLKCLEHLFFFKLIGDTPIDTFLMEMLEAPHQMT
In short: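 Cells plated at 2,000/well, rested 5 hr at 37 C, pin-dosed with DMSO compound solutions, incubated 16 hr, then loaded with B/G FRET substrate for 2 hr at RT before dual-emission fluorescence reading.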

[6] = qHTS assay to identify small molecule agonists of the RXR signaling pathway - cell viability counter screen (AID 1159529); note: nearly all actives have a fitted effect of over 50% in size; note: potency is the fitted concentration of half-maximal effect
In short: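 Steps: seed RXR-alpha-UAS-bla HEK 293T cells in assay medium containing 2% charcoal-stripped FBS; incubate 5 hr; add compounds in DMSO; incubate 16 hr at 37 C; after the bla read, add CellTiter-Glo and read luminescence at 30 min.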

[7] = qHTS assay to identify small molecule antagonists of the retinoid acid receptor (RAR) signaling pathway - cell viability counter screen (AID 1159551); note: nearly all actives have a fitted effect of over 35% in size; note: potency is the fitted concentration of half-maximal effect
In short: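 Measured by luminescent ATP detection, viability reflects C3RL4 cells treated 6 h at 37 C with test chemicals in the presence of 1 uM (final) retinol.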

[8] = qHTS assay to identify small molecule antagonists of the retinoic acid receptor (RAR) signaling pathway (AID 1159552; note: nearly all actives have a fitted effect of over 50% in size; note: potency is the fitted concentration of half-maximal effect)
In short: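 Retinol at 1 uM final stimulated RARE-luciferase expression in C3RL4 cells exposed to test compounds for 6 hr at 37 C. Reduced luminescence, read 30 min after detection reagent, indicated pathway antagonism.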

[9] = qHTS assay to identify small molecule antagonists of the estrogen related receptor (ERR) signaling pathway from Tox21 library - cell viability counter screen (AID 1224834); note: nearly all actives have a fitted effect of over 30% in size; note: potency is the fitted concentration of half-maximal effect
In short: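 Seeded ERR cells were rested 6 h at 37 C/5% CO2 before compounds, positive and negative controls or DMSO were added. Incubation continued for 17.5 h, and viability was then quantified by CellTiter-Fluor fluorescence.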

[10] = qHTS assay to identify small molecule agonists of the constitutive androstane receptor (CAR) signaling pathway - cell viability counter screen (AID 1224836); note: nearly all actives have a fitted effect of over 45% in size; note: potency is the fitted concentration of half-maximal effect
In short: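 Cells were seeded and incubated 4 hrs. Compounds were added across 15 concentrations together with PK11195 at 0.75 uM final. Plates were incubated 23 hrs at 37 C. CellTiter-Fluor was added and fluorescence measured.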

[11] = biological target: Luciferin 4-monooxygenase (Photinus pyralis) (UniProt P08659); experiment: qHTS assay to identify small molecule inhibitors of firefly luciferase (AID 1224835); note: nearly all actives have a fitted effect of over 25% in size; note: potency is the fitted concentration of half-maximal effect
Chain of Luciferin 4-monooxygenase (Photinus pyralis) (P08659 whole entry, looked up): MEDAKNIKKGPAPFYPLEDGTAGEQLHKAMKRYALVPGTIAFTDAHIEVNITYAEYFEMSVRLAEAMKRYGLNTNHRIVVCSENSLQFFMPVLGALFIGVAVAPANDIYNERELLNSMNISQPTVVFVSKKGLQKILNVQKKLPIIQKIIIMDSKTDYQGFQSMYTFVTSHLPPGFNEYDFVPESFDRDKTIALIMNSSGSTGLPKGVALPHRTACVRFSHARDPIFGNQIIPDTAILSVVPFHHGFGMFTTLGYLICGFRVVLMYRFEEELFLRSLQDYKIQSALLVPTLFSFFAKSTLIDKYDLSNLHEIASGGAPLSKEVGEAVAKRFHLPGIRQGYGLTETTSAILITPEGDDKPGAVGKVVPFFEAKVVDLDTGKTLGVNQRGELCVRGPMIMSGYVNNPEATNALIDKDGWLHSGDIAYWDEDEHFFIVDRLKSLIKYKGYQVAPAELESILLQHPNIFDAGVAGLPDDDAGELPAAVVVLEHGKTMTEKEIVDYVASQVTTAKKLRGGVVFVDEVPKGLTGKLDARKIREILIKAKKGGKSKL
In short: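 Biochemical qHTS: compounds run as interplate titrations against purified firefly enzyme, with D-luciferin and ATP each at its KM concentration. Light output recorded by CCD imaging.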

[12] = qHTS assay to identify small molecule agonists of the retinoic acid receptor (RAR) signaling pathway (AID 1159553); note: potency is the fitted concentration of half-maximal effect
In short: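 6 hr compound exposure (DMSO vehicle) of overnight-plated C3RL4 RARE-luc cells at 37 C; luminescence quantified after 30 min RT with luciferase reagent.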

[13] = qHTS assay to identify small molecule agonists of the estrogen related receptor (ERR) signaling pathway (AID 1224820); note: % is set by controls: 0 for no effect and ±100 for the full control effect
In short: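 An ERR cell line provided by NTP was seeded at 2,000 cells per well and allowed to settle for 6 h before compounds in DMSO were added. After 18 h at 37 C, luciferase activity was measured by One-Glo luminescence.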

[14] = test system: estrogen-related receptor alpha (ERRalpha) with PGC-1alpha coactivator, human; experiment: qHTS assay to identify small molecule antagonists of the estrogen related receptor signaling pathway with the pleiotropic PPARgamma coactivator (PGC) (AID 1224821; calls by dose curve)
In short: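 A PGC/ERR cell line supplied by NTP is seeded, allowed 6 h at 37 C, and treated with test compounds in DMSO for 18 h. Signal is then measured as luciferase luminescence using One-Glo.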

[15] = qHTS assay to identify small molecule antagonists of the estrogen related receptor signaling pathway with the pleiotropic PPARgamma coactivator (PGC) cell viability counter screen (AID 1224822; note: potency is the fitted concentration of half-maximal effect)
In short: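 Counter screen for cell viability: PGC/ERR cells, 6 h pre-incubation after plating, 17.5 h compound exposure at 37 C, fluorescence from CellTiter-Fluor after 30 min.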

[16] = qHTS assay to identify small molecule agonists of the estrogen related receptor signaling pathway with the pleiotropic PPARgamma coactivator (PGC) (AID 1224823); note: % is set by controls: 0 for no effect and ±100 for the full control effect
In short: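 Compounds dissolved in DMSO are added by pin tool to PGC/ERR cells that have settled for 6 h, and incubation continues 18 h at 37 C. Reporter output is measured as One-Glo luminescence.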

CCOCN(C(=O)CS(=O)(=O)O)c1c(C)cccc1CC
inactive: Potency [1] | Potency [2] | Potency [3] | Potency [4] | Potency [5] | Potency [6] | Potency [7] | Potency [8] | Potency [9] | Potency [10]

CCCCCCCOC(=O)c1ccccc1C(=O)OCCCCCCC
inactive: Potency [1] | Potency [2] | Potency [3] | Potency [4] | Potency [5] | Potency [7] | Potency [8] | Potency [9] | Potency [11] | Potency [10]

CC1=C(/C=C/C(C)=C/C=C/C(C)=C/C(=O)Nc2ccc(O)cc2)C(C)(C)CCC1
active: Potency [1] 31.4 µM and 13.3 µM | Potency [2] 19.8 µM and 8.41 µM | Potency [3] 44.8 µM | Potency [6] 35.6 µM and 12 µM | Potency [12] 4.98 µM and 2.66 µM | Potency [15] 13.9 µM | Potency [9] 28 µM and 23.7 µM | Potency [10] 23.7 µM
inactive: outcome [13] | outcome [14] | outcome [16] | Potency [11]
inactive and 29.8 µM (active): Potency [8]

C=CC(C)C#N (stereo unspecified)
inactive: Potency [1] | Potency [2] | Potency [3] | Potency [4] | Potency [7] | Potency [8] | Potency [9] | Potency [11] | Potency [10]

CC(C)(C)c1cc(CCC(=O)NCCCCCCNC(=O)CCc2cc(C(C)(C)C)c(O)c(C(C)(C)C)c2)cc(C(C)(C)C)c1O
inactive: Potency [1] | Potency [2] | Potency [3] | Potency [4] | Potency [6] | Potency [7] | Potency [8] | Potency [9] | Potency [10]

Cc1c(C)n(Cc2ccccc2)c2ccc(C(=O)OCCN(C)C)cc12
active: Potency [11] 27.5 µM
inactive: Potency [3] | Potency [7] | Potency [8] | Potency [12]

CCCC(=O)OCC(COC(=O)CCC)OC(=O)CCC
inactive: Potency [1] | Potency [2] | Potency [3] | Potency [4] | Potency [7] | Potency [8] | Potency [9] | Potency [10]

C1CC(COCC2CO2)CCC1COCC1CO1 (stereo unspecified)
inactive: Potency [1] | Potency [3] | Potency [6] | Potency [7] | Potency [9] | Potency [11] | Potency [10]

Clc1ccc(C(Cn2ccnc2)OCc2c(Cl)cccc2Cl)c(Cl)c1 (stereo unspecified)
inactive: Potency [7] | Potency [11] | Potency [10]
active: Potency [2] 13.3 µM | Potency [6] 26.8 µM | Potency [9] 29.8 µM

CCCCCCCCCCCCOC(=O)c1cc(O)c(O)c(O)c1
active: Potency [1] 2.42 µM and 4.86 µM | Potency [2] 2.16 µM and 2.17 µM | Potency [3] 43.5 µM and 38.9 µM | Potency [6] 27.4 µM and 34.7 µM | Potency [12] 172 nM and 386 nM | Potency [9] 60.9 µM and 27.3 µM | Potency [10] 68.3 µM
inactive: Potency [8]

C=C1C(C)(C)[C@@]2(Cl)C(Cl)[C@]1(Cl)C(Cl)(Cl)C2(Cl)Cl (stereo partly specified)
active: Potency [1] 67.3 µM | Potency [2] 47.7 µM | Potency [3] 48.1 µM | Potency [6] 19.1 µM | Potency [8] 60 µM | Potency [9] 67.3 µM
inactive: Potency [7] | Potency [12] | Potency [11] | Potency [10]

C=C(c1ccc(C(=O)O)cc1)c1cc2c(cc1C)C(C)(C)CCC2(C)C
inactive: Potency [11] | Potency [10]
active: Potency [1] 30.6 µM | Potency [2] 24.3 µM and 23.7 µM | Potency [3] 30.9 µM | Potency [7] 61.1 µM | Potency [9] 54.5 µM

CC(=O)O[C@@H]1C[C@@H]2CC[C@@]1(C)C2(C)C
inactive: Potency [1] | Potency [2] | Potency [3] | Potency [4] | Potency [7] | Potency [8] | Potency [9] | Potency [11] | Potency [10]

Cc1ccc(O)cn1
inactive: Potency [1] | Potency [2] | Potency [3] | Potency [4] | Potency [6] | Potency [7] | Potency [8] | Potency [9] | Potency [11] | Potency [10]

CCN(CC)c1ccc(N)cc1
active: Potency [12] 3.15 µM | Potency [9] 28.1 µM | Potency [11] 41 µM | Potency [10] 31.5 µM
inactive: Potency [8]

Cc1cc(Nc2ccc(O)cc2)ccc1N
inactive: Potency [3] | Potency [8] | Potency [12]
active: Potency [9] 30.5 µM | Potency [11] 63 µM

CCCCCCCCCCCCCOP(=O)(O)O
inactive: Potency [1] | Potency [3] | Potency [6] | Potency [7] | Potency [8] | Potency [12] | Potency [9] | Potency [10]

Cc1cccc(C)n1
inactive: Potency [1] | Potency [2] | Potency [3] | Potency [4] | Potency [7] | Potency [8] | Potency [9] | Potency [11] | Potency [10]

CN1[C@@H]2CC[C@H]1CC(OC(=O)C(CO)c1ccccc1)C2 (stereo partly specified)
inactive: Potency [1] | Potency [3] | Potency [4] | Potency [7] | Potency [9] | Potency [10]
active: Potency [6] 48.9 µM

CCC(C)c1cc([N+](=O)[O-])cc([N+](=O)[O-])c1OC(=O)OC(C)C (stereo unspecified)
active: Potency [1] 61.1 µM | Potency [2] 19.3 µM | Potency [8] 34.4 µM | Potency [9] 24.3 µM
inactive: Potency [3] | Potency [12]

CCC1(c2cnc[nH]2)Cc2ccccc2C1
inactive: Potency [1] | Potency [2] | Potency [3] | Potency [5] | Potency [6] | Potency [7] | Potency [8] | Potency [12] | Potency [9] | Potency [11] | Potency [10]

COc1cc(C(C)C)c2c(c1)S(=O)(=O)N(COc1cc(=O)n3cccc(OCCN4CCCCC4)c3n1)C2=O
inactive: activity, negative = cytotoxicity [1] -0.0922% [at 19 µM] | activity change, negative = inhibition [2] -4.73% [at 19 µM] | viability change, negative = cytotoxic [3] -17.4% [at 15.8 µM] | activation [4] 7.65% [at 15.8 µM] | activity change, negative = cytotoxicity [7] 5.72% [at 19 µM] | activity, negative = inhibition [8] 1.67% [at 19 µM] | Potency [12] | activity change, negative = inhibition [11] -3.11% [at 23.6 µM] | viability change, negative = cytotoxic [10] -20.4% [at 19 µM]

CCc1cccc(C)c1
inactive: Potency [1] | Potency [2] | Potency [3] | Potency [5] | Potency [6] | Potency [7] | Potency [9] | Potency [11] | Potency [10]

CCCCN(C)C
inactive: Potency [1] | Potency [2] | Potency [3] | Potency [4] | Potency [7] | Potency [8] | Potency [9] | Potency [11] | Potency [10]

Oc1c(Br)cc(Br)c2cccnc12
inactive: Potency [3] | Potency [7] | Potency [12] | Potency [11] | Potency [10]
active: Potency [6] 1.51 µM | Potency [9] 23.7 µM
